This note sets out measurements from PubChem BioAssay (EPA / NIEHS).

Usually AC50 stands for the midpoint of the concentration-response curve, whichever way the signal moves.

Molecules are shown by their SMILES. Active and inactive are the calls of the source. The calls were made as follows: active = hit-call score of the fitted dose curve at least 0.9, where 1 is the maximum; inactive = score below 0.9.

Read-out in this assay: Matrix Metallopeptidase 9 (MMP9), MMP9 (gene 4318)
In words: BSK_KF3CT_MMP9: BioMAP Diversity Plus: KF3CT Assay for Matrix Metallopeptidase 9 (MMP9) Biomarker Activity (AID 2283074). The note with it: primary human keratinocytes with fibroblasts; actives raise or lower the signal. On the procedure: BSK_KF3CT is a cell-based, multiplexed-readout assay that uses keratinocytes and foreskin fibroblasts, a human skin primary cell co-culture, with measurements taken at 24 hours after chemical dosing in a 96-well plate.BSK_KF3CT_MMP9 is an assay component measured in the BSK_KF3CT assay. It measures MMP-9 antibody related to regulation of gene expression using ELISA technology.Data from the assay component BSK_KF3CT_MMP9 was analyzed into 1 assay endpoint. This assay endpoint, BSK_KF3CT_MMP9, was analyzed with bidirectional fitting relative to DMSO as the negative control and baseline of activity. Using a type of binding reporter, gain or loss-of-signal activity can be used to understand changes in the signaling as they relate to the gene MMP9. Furthermore, this assay endpoint can be referred to as a primary readout, because this assay has produced multiple assay endpoints where this one serves a signaling function. To generalize the intended target to other relatable targets, this assay endpoint is annotated to the protease intended target family, where the subfamily is matrix metalloproteinase.
The levels of cell surface (or secreted, indicated by the prefix "s") biomarker endpoints were measured by ELISA. Overt cytotoxicity to cells in confluent adherent cultures (all systems other than the BT system) was assessed by measuring total protein levels using sulforhodamine B (SRB) staining in parallel cultures at the time of biomarker measurements, indicated as SRB endpoints. For proliferation assays for adherent cell types, individual cell types are cultured at sub-confluence and relative cell numbers quantified by SRB staining at time points optimized for each system (48 h: 3C and CASM3C systems; 72 h: BT and HDF3CGF systems; 96 h: SAg system). SRB was performed by staining cells with 0.1% SRB after fixation with 10% TCA and reading wells at 560 nm.Viability and proliferation of PBMC (T cells) was quantified by Alamar Blue reduction for the SAg and BT systems. For PBMC viability (referred to as PBMC Cytotoxicity within the assay endpoint names), cells were plated (75,000/well in a 96-well plate) and then chemical samples added for 1 h before addition of activators, SEB and TSST-1 (20 ng/mL final concentration each). Cells were incubated for 90 h. Then, Alamar Blue (20 uL/well) (Invitrogen, Cat DAL1100) was added for 6 h, and the plates were read with a fluorescence microplate reader at 546/580 nm (excitation/emission). For PBMC proliferation, cells were plated and activated as above but incubated for only 16 h prior to addition of Alamar Blue. Plates were read after 6 h.
With `Oc1cccc2cccnc12`, the half-maximal activity concentration (AC50) is 2.46 µM (active).
For the compound `C=CC(=O)OCCCCCC(C)C`, the outcome was inactive.
Take `Oc1ccc(-c2ccccc2)cc1`: the result was inactive.
Consider `CC(C)(C)CC(C)(C)c1ccc(O)cc1`, for which the concentration at half-maximal activity (AC50) is 9.64 µM (active).
With `O=C(OC1CCCCC1)c1ccccc1C(=O)OC1CCCCC1`, the half-maximal activity concentration (AC50) was 9.72 µM (active).
For the compound `CC(C)c1ccc(CO)cc1`, the result was inactive.
For the compound `OCc1ccco1`, the result was inactive.
For the compound `CCNc1nc(NC(C)(C)C)nc(SC)n1`, the outcome was inactive.
Consider `O=C(O)C(F)(F)C(F)(F)C(F)(F)C(F)(F)C(F)(F)C(F)(F)F`, for which the result was inactive.
For the compound `CC1(C)Cc2cccc(O)c2O1`, the result was inactive.
Regarding `COc1cc(-c2ccc(N)c(OC)c2)ccc1N`, the result was inactive.
Turning to `Nc1ncc([N+](=O)[O-])s1`, the result was inactive.
For the compound `C[C@]12CCC(=O)C[C@@H]1CC[C@@H]1[C@@H]2CC[C@]2(C)[C@@H](O)CC[C@@H]12`, the result was inactive.
With `O=[N+]([O-])c1ccc2c3c(cccc13)CC2`, the outcome was inactive.
As for `C[C@@H]1C[C@@H]([C@H](O)CC2CC(=O)NC(=O)C2)C(=O)[C@@H](C)C1`, the AC50 was 4.67 µM (active).
Take `ClC1=C(Cl)[C@]2(Cl)[C@H]3[C@H]([C@H]4C=C[C@H]3C4)[C@@]1(Cl)C2(Cl)Cl`: the outcome was inactive.
Take `ClC(Cl)=C(Cl)C(Cl)=C(Cl)Cl`: the AC50 was 28.9 µM (active).
For `Nc1cccc2ccccc12`, the AC50 is 20 µM (active).
Regarding `CC(C)(C)c1cc(O)ccc1O`, the AC50 was 29.5 µM (active).
The same measure, in the same setting: the result for `C=C(C)C(=O)[O][Sn]([CH2]CCC)([CH2]CCC)[CH2]CCC` reads 0.148 µM (active).
In the case of `NC(=O)O`, the outcome was inactive.
`Cc1ccccc1N`: the outcome was inactive.
Turning to `COC(=O)Cc1ccccc1`, the outcome was inactive.
For the compound `CCCCCCCCc1ccc(O)cc1`, the AC50 was 28.8 µM (active).
Take `CN(C)N=O`: the result was inactive.
For `COc1cc(OC)nc(NC(=O)NS(=O)(=O)c2ncccc2C(=O)N(C)C)n1`, the outcome was inactive.
Turning to `CC(=O)C(Cl)C(=O)N(C)C` (stereo not given), the outcome was inactive.
`ClCC(Cl)CCl`: the result was inactive.
With `COP(=S)(OC)Oc1c(Cl)cc(C)cc1Cl`, the AC50 was 20 µM (active).
On to `CCSC(C)CC1CC(=O)C(C(CC)=NOC/C=C/Cl)=C(O)C1` (stereo not given), for which the outcome was inactive.
For `CCOC(=O)/C=C(C)/C=C/C[C@@H](C)CCCC(C)C`, the AC50 is 30.2 µM (active).
Consider `CCOP(=S)(OCC)SCSP(=S)(OCC)OCC`, for which the result was inactive.
Same read-out and setting: the result for `ClC1(Cl)C2(Cl)C3(Cl)C4(Cl)C(Cl)(Cl)C5(Cl)C3(Cl)C1(Cl)C5(Cl)C24Cl` (stereo not given) reads “inactive”; that for `CCOP(=S)(OCC)SCCS(=O)(=O)CC`, “inactive”; that for `CC(C)(OO)c1ccccc1`, “inactive”.
Consider `CC(C)(c1ccccc1)c1ccc(O)c(C(C)(C)c2ccccc2)c1`, for which the AC50 is 2.41 µM (active).
In the case of `NC(=S)Nc1ccccc1`, the result was inactive.
On to `CC(=O)OC(c1ccccc1)C(Cl)(Cl)Cl` (stereo not given), for which the result was inactive.
Take `O=C(O)C(Cl)(Cl)Cl`: the result was inactive.
On to `CC12CC1(C)C(=O)N(c1cc(Cl)cc(Cl)c1)C2=O` (stereo not given), for which the result was inactive.
